{"source": "PubChem BioAssay AID463173", "about": "(ICCB-Longwood Screening Facility, Harvard Medical School, 2010)", "note": "The whole screen tested about 52,000 compounds, of which about 4,300 (8.3%) were called active. This excerpt belongs to a sample that is enriched for actives. Values without a mark were called inactive. No stated cut-off is given here; in the data, active means survival mostly below about 52% (no sharp cut-off); inactive means mostly above about 56%.", "data": [{"system": "DeltatarO mutant", "test": "growth inhibition of S. aureus wild type versus tarO mutant, primary screen, teichoic acid synthesis inhibitors, RN4220, OD600 (AID 463173)", "settings": "OD600, 18 h, stronger effect = lower value, screened at 18.75 µg/mL (by protocol)", "values": [{"smiles": "CC(C)CC(=O)Nc1nnc(S(=O)(=O)N2c3ccccc3CC2C)s1", "note": "(stereo not given)", "survival": "75%"}, {"smiles": "CCc1ccc(CNC(=O)c2ccc(-c3nc(CS(=O)(=O)c4ccccc4)c(C)o3)cc2)cc1", "survival": "54%"}, {"smiles": "CCc1ccc(OCc2nc(-c3ccc(-n4cccc4)cc3)no2)cc1", "survival": "82%"}, {"smiles": "Cc1ccccc1CN(Cc1ccco1)C(=O)c1cc2ccccc2oc1=O", "survival": "44% (active)"}, {"smiles": "Cn1c(=S)[nH]c2c(c1=O)C1(CCCC1)Cc1ccccc1-2", "survival": "80%"}, {"smiles": "O=C(Cn1c(=O)n(-c2ccc(Cl)cc2)c(=O)c2c3c(sc21)CCC3)c1ccc(F)cc1", "survival": "51%"}, {"smiles": "CC(C)(C)c1ccc(S(=O)(=O)c2cnc(SCC(=O)Nc3ccc4c(c3)OCCO4)[nH]c2=O)cc1", "survival": "120%"}, {"smiles": "Cc1cccc(CNC(=O)Cn2ccc3cc(S(=O)(=O)N4CCCC4)ccc32)c1", "survival": "73%"}, {"smiles": "CC(NC(=O)C(=O)Nc1c2c(nn1-c1ccc(F)cc1)CSC2)c1ccccc1", "note": "(stereo not given)", "survival": "-2% (active)"}, {"smiles": "Brc1ccc(-c2csc(NN=C3CCCC3)n2)cc1", "survival": "102%"}, {"smiles": "O=C(O)CCSc1nnnn1-c1ccccc1", "survival": "73%"}, {"smiles": "CCc1cccc(C)c1NC(=O)C1CCN(S(=O)(=O)c2c(C)noc2/C=C/c2c(C)cc(C)cc2C)CC1", "survival": "81%"}, {"smiles": "Cc1cccc(NC(=O)CSc2nc3ccccc3nc2N2CCOCC2)c1C", "survival": "51%"}, {"smiles": "Cc1ccc2oc3c(c(=O)c2c1)C1(C(=O)N(C)c2ccccc21)N(CCCO)C3=O", "note": "(stereo not given)", "survival": "51% (active)"}, {"smiles": "COc1ccccc1OCCn1c(NC(=O)c2ccc(Cl)cc2)nc2ccccc21", "survival": "45% (active)"}, {"smiles": "Cc1cc(C)c(S(=O)(=O)N2CCC(n3c(C(F)(F)F)nc4cccnc43)CC2)c(C)c1", "survival": "79%"}, {"smiles": "COc1ccc(OC)c(-c2noc(N3CCN(c4cccc(C(F)(F)F)c4)CC3)n2)c1", "survival": "124%"}, {"smiles": "CCOc1ccc(Cn2nnc(C(=O)Nc3cccc(SC)c3)c2N)cc1", "survival": "30% (active)"}, {"smiles": "CCOC(=O)c1ccc(N2C(=O)c3n[nH]c(C)c3C2c2cccc(Br)c2)cc1", "note": "(stereo not given)", "survival": "8% (active)"}, {"smiles": "CSc1ncc(Cl)c(C(=O)Nc2nc3ccc(F)cc3s2)n1", "survival": "98%"}, {"smiles": "N#CSc1ccc2nc(N)sc2c1", "survival": "66%"}, {"smiles": "CC(=O)N(Cc1cccnc1)c1nc2ccc(F)cc2s1", "survival": "81%"}, {"smiles": "COC(=O)c1ccc(Cn2c(SCc3ccccc3)nc3ccncc32)cc1", "survival": "45% (active)"}, {"smiles": "Cc1nnc(NC(=O)C(C)N2CCCC2)s1", "note": "(stereo not given)", "survival": "97%"}, {"smiles": "CC(C)CNC(=O)C1CCN(S(=O)(=O)c2ccc(-n3cnnn3)cc2)CC1", "survival": "86%"}, {"smiles": "O=C(Nc1ccc(Cl)cc1C(F)(F)F)c1cc(S(=O)(=O)NCc2ccccc2)ccc1F", "survival": "130%"}, {"smiles": "O=C(Nc1nccs1)c1cccc(C(=O)Nc2nccs2)c1", "survival": "98%"}, {"smiles": "CCOC(=O)c1ccc(NC(=O)CC(C)n2nc(C)cc2C)cc1", "note": "(stereo not given)", "survival": "124%"}, {"smiles": "CCOC(=O)CSc1nc2cc3c(cc2c(=O)n1CCCC(=O)NCCc1ccc(OC)c(OC)c1)OCO3", "survival": "-2% (active)"}, {"smiles": "CCN1CCN(C(=O)c2ccc3c(c2)N(Cc2cccc(F)c2)C(=O)c2ccccc2S3)CC1", "survival": "85%"}, {"smiles": "COc1ccc(CCNC(=O)c2cc(C)nc3c2c(C)nn3-c2ccccc2)cc1OC", "survival": "92%"}, {"smiles": "CCc1ccc(S(=O)(=O)NCc2ccc3c(c2)CCN3C(=O)c2ccc(C)cc2)cc1", "survival": "71%"}, {"smiles": "COc1ccc(CCNC(=O)c2ccc3c(c2)sc2nc(-c4ccc(C)cc4)cn23)cc1OC", "survival": "81%"}, {"smiles": "CCCNC(=O)CSc1nc(-c2ccccc2)cc(C(F)(F)F)n1", "survival": "77%"}, {"smiles": "CCOC(=O)c1c(C)n(-c2ccccc2)c2ccc(OC(=O)c3ccccc3NC(=O)C(C)C)cc12", "survival": "47% (active)"}, {"smiles": "COCc1cc(C)nc2sc3c(c12)NC(c1ccc(O)cc1)N(c1ccc(OC)cc1)C3=O", "note": "(stereo not given)", "survival": "76%"}, {"smiles": "CCOc1ccc(CCNC(=O)c2ccc(C)c(-n3c(C)nc4cccnc43)c2)cc1OCC", "survival": "101%"}, {"smiles": "Cc1ccc(CN2CCSc3ccc(C(=O)N4CCN(c5cc(C)ccc5C)CC4)cc32)cc1", "survival": "25% (active)"}, {"smiles": "CCN(C(=O)CCS(=O)(=O)c1ccc2c(c1)CCN2C(C)=O)c1cccc(C(F)(F)F)c1", "survival": "101%"}, {"smiles": "O=C(COc1ccccc1F)Nc1ccc(-c2nc3ccccc3s2)cc1", "survival": "67%"}, {"smiles": "COc1ccc(/C=C(\\C#N)c2nc(-c3cc(Cl)ccc3OC)cs2)cc1", "survival": "91%"}, {"smiles": "Cc1ccc(N2CCN(C(=O)NCc3noc4ccc(C)cc34)CC2)c(C)c1", "survival": "54%"}, {"smiles": "CCOc1cccc(C(=O)Nc2ccc(Cl)cn2)c1", "survival": "72%"}, {"smiles": "COc1ccc(OC)c(NC(=O)c2nnn(CC(=O)Nc3ccc(C(C)C)cc3)c2N)c1", "survival": "63%"}, {"smiles": "Cc1nc(-n2nc(C)c(CCC(C)C)c2C)sc1C(=O)Nc1cccc(Cl)c1C", "survival": "56% (active)"}, {"smiles": "CC(C)(C)c1nn(-c2ccccc2)c2[nH]c(=O)c(CNc3ccc4c(c3)OCO4)cc12", "survival": "86%"}, {"smiles": "CC(C)c1nn2c(=O)cc(COC(=O)c3ccc(NC(=O)COc4ccccc4)cc3)nc2s1", "survival": "98%"}, {"smiles": "O=C(NCCO)C(=O)NCC(c1ccc2c(c1)OCO2)N1CCOCC1", "note": "(stereo not given)", "survival": "75%"}, {"smiles": "Cc1ccc(N2CCN(C(=O)NCc3noc4ccccc34)CC2C)cc1", "note": "(stereo not given)", "survival": "30% (active)"}, {"smiles": "CCOc1ccc(OCC)c(NC(=O)c2ccc(-c3ccccc3)s2)c1", "survival": "27% (active)"}, {"smiles": "COc1ccccc1Cn1cc(C(=O)c2ccccc2)c(=O)c2cc(OC)c(OC)cc21", "survival": "23% (active)"}, {"smiles": "COc1ccc(Cl)cc1NS(=O)(=O)c1ccc2c(c1)NC(=O)CC(=O)N2", "survival": "88%"}, {"smiles": "Cc1ccc(C)c(NC(=O)CSc2nnc3[nH]c(=O)cc(-c4ccccc4)n23)c1", "survival": "105%"}, {"smiles": "CCOC(=O)c1[nH]c(C)c(CCC(=O)Nc2ccccc2C(=O)OC)c1C", "survival": "77%"}, {"smiles": "COc1ccc(CCNc2nc(-c3ccc(F)cc3)cc(C(F)(F)F)n2)cc1OC", "survival": "109%"}, {"smiles": "COc1cc(OC)c(OC)cc1CN1CCc2nc(N3CCN(C)CC3)ncc2C1", "survival": "84%"}, {"smiles": "CCOC(=O)c1cccc2c1N[C@@H](c1ccc(F)cc1)[C@H]1CC=C[C@@H]21", "survival": "4% (active)"}, {"smiles": "Cc1cccc(C)c1-n1ncc(C(=O)Nc2ccc3c(c2)OCO3)c1C1CCN(C(=O)OC(C)(C)C)CC1", "survival": "100%"}, {"smiles": "CNC(=O)C1CCC(Cn2c(=O)c3sccc3n(CC(=O)NCc3ccc(C)cc3)c2=O)CC1", "note": "(stereo not given)", "survival": "80%"}, {"smiles": "Cc1ccc(Cn2c(CN3CCC(C(=O)NCC(C)c4ccccc4)CC3)cc3ccccc32)cc1", "note": "(stereo not given)", "survival": "113%"}, {"smiles": "Cc1ccc(S(=O)(=O)N(CCc2ccccc2)CC(=O)Nc2ccc(Br)cc2)cc1", "survival": "75%"}, {"smiles": "CCOc1ccc(CCNC(=O)c2oc(=O)c3ccccc3c2-c2ccc(C)cc2)cc1OCC", "survival": "70%"}, {"smiles": "Cc1ccc(NC(=O)Cn2c(SCc3cccc(F)c3)nc3ccncc32)c(C)c1", "survival": "83%"}, {"smiles": "COc1ccccc1-c1cc2nc(C)c(CCC(=O)Nc3cc(C)ccc3C)c(C)n2n1", "survival": "60%"}, {"smiles": "CCOc1ccc(C(=O)c2cn(CC(=O)Nc3ccc(OC)cc3)c3cc4c(cc3c2=O)OCO4)cc1", "survival": "69%"}, {"smiles": "CC(C)CN(CCCNC(=O)c1cc(-c2ccc(Br)s2)nc2ccccc12)CC(C)C", "survival": "91%"}, {"smiles": "C=CCn1c(C#N)c(N)sc1=N", "survival": "96%"}, {"smiles": "Cc1cc(N2CCN(c3cccc(C(F)(F)F)c3)CC2)n2nc(-c3ccccc3C)nc2n1", "survival": "2% (active)"}, {"smiles": "O=C(O)c1ccc(N2C(=O)c3[nH]nc(-c4ccccc4)c3C2c2cccc(F)c2)cc1", "note": "(stereo not given)", "survival": "92%"}, {"smiles": "COc1ccc(C2CC(=O)N(CC(=O)Nc3cc(C)ccc3C)c3ccccc3S2)cc1", "note": "(stereo not given)", "survival": "79%"}, {"smiles": "COCCNC(=O)C1CCN(S(=O)(=O)c2ccc3c(c2)CCCN3C(C)=O)CC1", "survival": "85%"}, {"smiles": "Cc1ccccc1CCNC(=O)c1ccc2c(c1)nc1n2CCC(C)C1", "note": "(stereo not given)", "survival": "83%"}, {"smiles": "O=C(CSc1ncc2c(n1)-c1ccccc1N(Cc1ccc(F)cc1)S2(=O)=O)NCc1ccccc1", "survival": "87%"}, {"smiles": "COc1cc(/C=C/c2nc(C#N)c(NCCc3ccccc3)o2)cc(OC)c1OC", "survival": "49%"}, {"smiles": "COc1cc(OC)cc(C(=O)Nc2ccc3oc(-c4cccc5c(Br)cccc45)nc3c2)c1", "survival": "60%"}, {"smiles": "CCOC(=O)N1CCc2c(sc3c2c(=O)n(Cc2ccccc2)c(=O)n3CC(=O)Nc2ccc(C)cc2C)C1", "survival": "71%"}, {"smiles": "CCSc1ncc(Cl)c(C(=O)N2CCN(c3ccc(OC)cc3)CC2)n1", "survival": "83%"}, {"smiles": "Cc1ccc(CNC(=O)C(C)n2nc(C)n3c(cc4sccc43)c2=O)cc1", "note": "(stereo not given)", "survival": "111%"}, {"smiles": "Cc1cccc(NC(=O)COC(=O)CCCC2=NS(=O)(=O)c3ccccc3N2)c1", "survival": "-2% (active)"}, {"smiles": "Cc1cc(F)ccc1NC(=O)c1sc2nc(-c3cccs3)ccc2c1N", "survival": "45% (active)"}, {"smiles": "O=C(NCCc1ccccc1)c1cnn(-c2ccc(F)cc2)c1-n1cccc1", "survival": "58%"}, {"smiles": "CCCN(C(=O)C1CC1)c1nnc(-c2ccc(Cl)cc2)s1", "survival": "79%"}, {"smiles": "CCc1ccc(-c2cn3nc(CC)sc3n2)cc1", "survival": "66%"}, {"smiles": "CC(=O)N1Cc2ccccc2C(C)CC12CCCC2", "note": "(stereo not given)", "survival": "119%"}, {"smiles": "Cc1ccc2c(c1)c(=O)c1ccccc1n2CCCC(=O)Nc1c(F)cccc1F", "survival": "53%"}, {"smiles": "O=S(=O)(Nc1ccc(C(F)(F)F)cc1)c1ccc2c(c1)OCCO2", "survival": "69%"}, {"smiles": "CCC1CCCCN1CC(=O)Nc1cc(C)c2c(=O)oc3ccccc3c2n1", "note": "(stereo not given)", "survival": "98%"}, {"smiles": "COc1cc(OC)cc(C(=O)Nc2cc(NC(=O)c3ccco3)ccc2OC)c1", "survival": "83%"}, {"smiles": "O=C(NC1CC(=O)N(c2ccccc2)C1)c1ccc(S(=O)(=O)N2CCCC2)cc1", "note": "(stereo not given)", "survival": "128%"}, {"smiles": "Cc1ccc(NC(=O)CCNS(=O)(=O)c2ccc3c(c2)CCN3C(=O)C2CC2)c(Cl)c1", "survival": "83%"}]}]}
